A selection: hits, their analogues and other compounds. The true share with any hit is near 4.5%.
hgDAF-12 ag – agonists of H. glycines DAF-12 nuclear receptor. AID 687014. activation, % at 6.8 µM. HEK293 GAL4-hgDAF12 UAS-luciferase reporter, agonist luminescence; normalized to butyrate control. 1.8% of 370,000 active;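 active = activation above a cutoff set at the mean of all screened compounds plus 3 SD, cut at about 10% in these data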
hcDAF-12 act – H. contortus DAF-12 activation, primary screen; HEK293 hcDAF-12 lit1-tk-luc reporter, luminescence; 0% DMSO, 100% Δ7-dafachronic acid; activation, % at 6.8 µM; 1.4% of 370,000 active;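 active = activation above the mean of all tested compounds plus 3 SD, cut at about 5.5% in these data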
DAX1 inh-1 – blocks DAX1 repression of SF-1 activated StAR promoter; inhibition, % at 6.8 µM; 1.1% of 370,000 active; HEK293T StAR-luciferase reporter, SF-1/DAX-1 repression relief;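 active = inhibition above the mean over all tested compounds plus 3 SD, cut at about 3.6% in these data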;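 also: higher inhibition means more luminescence from relief of DAX-1 repression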
GAA850 FXN act – increases GAA850 frataxin promoter reporter activity | HEK293 lucGAA850 FXN promoter luciferase reporter, 24 h; percent of 10 µM SAHA response | activation, % at 6 µM | 0.56% of 360,000 active | AID 540364;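 active = activation above the average of all compounds screened plus 3 SD, cutoff fixed separately per campaign, cut at about 7.5% in these data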
ssDAF-12 act – S. stercoralis DAF-12 activation, primary screen. activation, % at 6.8 µM. HEK293 ssDAF-12/GRIP1 lit1-tk-luc reporter, luminescence; % of 3 µM dafachronic acid response. 1% of 370,000 active;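 active = activation above the mean over all tested compounds plus 3 SD, cut at about 0.9% in these data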
DAX1 inh-2 – inhibits human nuclear receptor DAX1. 0.99% of 340,000 active. inhibition, % at 6.75 µM. P51843. HEK293 Gal4-DAX1 luciferase reporter, luminescence;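 active = inhibition above the mean over all tested compounds plus 3 SD, cut at about 4.2% in these data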;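 also: inhibition shows as a rise in luminescence from relieved DAX1 repression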
Target sequence (P51843 207-470 limits assumed): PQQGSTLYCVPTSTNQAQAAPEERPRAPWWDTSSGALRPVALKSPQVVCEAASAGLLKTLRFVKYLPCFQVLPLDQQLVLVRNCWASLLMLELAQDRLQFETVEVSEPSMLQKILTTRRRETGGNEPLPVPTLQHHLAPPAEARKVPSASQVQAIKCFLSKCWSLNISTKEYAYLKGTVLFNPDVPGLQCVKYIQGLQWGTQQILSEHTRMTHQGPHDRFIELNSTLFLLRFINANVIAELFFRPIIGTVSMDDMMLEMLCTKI
Hits are given with their value; – = inactive; · = not tested or not shown.

SMILES | hgDAF-12 ag | hcDAF-12 act | DAX1 inh-1 | GAA850 FXN act | ssDAF-12 act | DAX1 inh-2
Oc1ccc(-c2nnc(SCc3ccccc3)o2)cc1 | 10.7 | – | – | – | – | –
O=c1nc(/C=C/c2ccc(O)c(O)c2)oc2ccccc12 | · | · | · | – | · | 4.8
CC1=C/C(=N\NC(=S)NCCc2ccccc2)CC(C)(C)C1 | – | – | – | – | – | –
Cc1ccc2c(c1)Oc1ccccc1C=C2C(=O)O | – | – | – | – | – | 4.3
O=C(CSc1nc(-c2ccc(F)cc2)cc(C(F)(F)F)n1)NCCN1CCOCC1 | – | – | – | – | – | –
Cc1cc(C)cc(C(=O)OCCCN(C)C2CN(Cc3cn(Cc4ccccc4F)nn3)S(=O)(=O)C2)c1 (stereo unspecified) | – | – | – | · | – | ·
O=C(NN1C(=O)C2C(C1=O)C1C=CC2C12CC2)c1cccc(Cl)c1 (stereo unspecified) | – | – | – | – | – | 5.0
CCOC(=O)Nc1ccc2nc(N3CCCCCC3)sc2c1 | 11 | – | – | – | – | –
CC1(C)C/C(=N\O)C(C(O)c2cccc([N+](=O)[O-])c2)C(C)(C)N1 (stereo unspecified) | – | – | – | – | – | 6.2
Cc1c(C(=O)Nc2ccccc2F)sc2nc3n(c(=O)c12)CCC3 | 11.4 | – | – | – | – | –
CN(C)c1ccc(NC(=O)NC2CCCCN(Cc3cccc(Cl)c3)C2=O)cc1 (stereo unspecified) | – | – | – | · | – | ·
O=C(Cn1nnc(-c2cccs2)n1)N1CCOCC1 | – | – | – | – | – | –
O=C(C[n+]1ccccc1)N1c2ccccc2Sc2ccccc21 | – | – | – | – | – | 4.5
COc1ccc(Cc2c(C3CCCCC3)nc3ccc(C)cn23)c(C)c1 | – | – | – | · | – | ·
CC(C)c1ccccc1-n1c(SCC(=O)N2CCc3ccccc3C2)nc2ccccc2c1=O | – | – | – | – | – | –
O=C(NCc1ccccc1)C(c1ccncc1)n1c(=O)c(-c2cc3ccccc3[nH]2)nc2ccccc21 (stereo unspecified) | – | 5.7 | – | · | 2.7 | ·
COc1cc(C=O)ccc1OCCCOc1ccccc1[N+](=O)[O-] | – | – | – | – | 1.0 | –
COC1=C[C@H](C(=O)NCc2ccccn2)[C@@]2(C)Cc3ccccc3[C@H]2CC1=O | – | – | – | · | – | ·
O=[N+]([O-])c1cc(C=NN2CCN(Cc3ccccc3Cl)CC2)ccc1Cl | – | – | – | · | – | ·
COc1ccc(C(=O)n2c(N)nc3ccccc32)cc1OC | – | – | – | – | – | –
CCC(C)N(C(=O)CSc1nnc(-c2cc(OC)c(OC)c(OC)c2)o1)C(C)CC (stereo unspecified) | – | – | – | · | – | ·
O=C(/C=C/c1ccc2c(c1)OCCO2)c1ccccc1 | 11 | – | – | – | – | ·
COC(=O)c1cc(=O)nc(NN=C(C)C)s1 | – | – | – | · | – | ·
O=C(NC(=S)Nc1ccc(N2CCOCC2)c(Cl)c1)c1cccs1 | – | – | – | – | – | –
COc1ccccc1N=Nc1c(O)[nH]c2ccc(Br)cc12 | – | 6.4 | – | – | 1.0 | –
SMILES | hgDAF-12 ag | hcDAF-12 act | DAX1 inh-1 | GAA850 FXN act | ssDAF-12 act | DAX1 inh-2
COC(=O)C1CN(Cc2cn(CCC3OCCO3)nn2)CCS(=O)(=O)N1Cc1ccccc1 (stereo unspecified) | – | – | – | · | – | ·
CN1CCN(c2cc(-c3ccc4ccccc4c3)nc3ccnn23)CC1 | – | – | – | – | – | ·
Cc1ccccc1CSCCNC(=O)Nc1ccccc1 | – | – | – | – | – | –
Cn1c(SCC(=O)c2ccccc2)nnc1-c1ccc(O)cc1 | – | – | – | – | – | –
COC(=O)[C@]12C[C@H](CC(=O)NCC34CC5CC(CC(C5)C3)C4)C(=O)N(CCC3=CCCCC3)C1=C[C@H](C(C)C)O[C@@H]2C1CC1 | – | – | – | · | – | ·
Cc1cccc2c1cnn2C(=O)Nc1ccccc1Cl | – | 5.8 | – | – | – | –
CCOC(=O)N1CCN(C(=O)CSc2nnc(Cn3c(=O)sc4ccccc43)n2C)CC1 | – | – | – | – | – | –
O=c1[nH]c2ccccc2c(O)c1Cc1ccccc1 | – | – | – | – | – | 4.7
CCc1n[nH]c(=S)n1/N=C/c1ccc2c(c1)OCO2 | – | – | – | – | – | 4.8
COc1cccc(NC(=O)CC(=O)c2ccccc2)c1 | – | – | – | – | – | –
COc1ccc(OCC(=O)Nc2c(C)ccc3nsnc23)cc1 | – | – | – | – | – | –
Clc1ccc(-c2nc3cc(CN4CCCCC4)ccc3o2)cc1 | 11 | – | – | – | – | –
Cc1c(NC(=O)C2CCCN(S(=O)(=O)c3ccc(F)cc3)C2)c(=O)n(-c2ccccc2)n1C (stereo unspecified) | – | – | – | · | – | ·
O=C(CSc1nccc(-c2cccs2)n1)Nc1ccc(Cl)cc1 | – | – | – | – | – | –
CC1CCCCN1C(=O)c1cc(-c2ccc3c(c2)OCO3)on1 (stereo unspecified) | 11.1 | – | – | – | – | –
O=C(NCC1CC1)Nc1ccccc1F | – | – | – | – | – | –
Cc1c(C(=O)N(Cc2ccco2)Cc2cccs2)oc2ccccc12 | – | – | – | – | 1.1 | 5.5
CC(C)C[C@@H]1COc2cc(Br)ccc2S(=O)(=O)N1Cc1cn(Cc2ccc(C(F)(F)F)cc2)nn1 | – | – | – | · | – | ·
CCOC(=O)c1cnc(SCC(=O)c2ccc(Cl)cc2)nc1N | – | – | – | – | – | –
CC(=Nc1ccccc1)C1=C(O)CCCC1=O | – | – | – | – | – | 5.2
S=C(NCc1ccccc1Cl)Nc1ccccc1Cl | – | – | – | – | – | 7.4
CC1=C(C(=O)N(C(C)C)C(C)C)CC(CC(=O)NCCc2ccccn2)C(=O)N1CCCN1CCCC1=O (stereo unspecified) | – | – | – | · | – | ·
C/C(=N\NC(=S)NCC(C)(C)C)c1cc(F)cc(F)c1O | – | – | – | – | – | 4.7
COc1ccc(-c2cc3c(=O)n(CC(=O)Nc4ccc(Cl)cc4)nc(C)n3n2)cc1 | – | 6.4 | – | – | – | –
Clc1cccc(CN2CCCCCC2)c1 | – | – | – | – | – | –
COc1ccc(CCN(Cc2cccs2)S(=O)(=O)c2ccc(F)cc2)cc1OC | – | – | – | · | – | ·

High-throughput results (PubChem BioAssay)
